# Assay results taken from PubChem BioAssay (Tox21).
# Records with an inconclusive call do not appear. A call without a number means that no potency is given here. Calls of active or inactive are those of the source. The call rests on the fitted dose curve; in most records, active means well fitted cell-killing curve with a large enough effect in the repeat runs; inconclusive means weak or mixed curves; inactive means flat fitted curve, though single readings scatter.
# Experiment: qHTS assay to identify small molecule antagonists of the TGF-beta/Smad signaling pathway - cell viability counter screen (AID 1346824); further: nearly all actives have a fitted effect of over 50% in size
# Conditions: SBE-bla HEK293T viability, CellTiter-Glo luminescence; series mostly up to 76.8 µM
# Description: U.S. Tox21 Program National Center for Advancing Translational Sciences [NCATS] NIH Chemical Genomics Center [NCGC] U.S. Environmental Protection Agency [EPA] National Institutes of Environmental Health Sciences [NIEHS] National Toxicology Program [NTP] U.S. Food and Drug Administration [FDA] Tox21 Assay Overview: Transforming growth factor beta (TGF-beta) superfamily consists of a large number of structurally related dimeric proteins that act as hormones or local mediators in regulating a wide range of biological functions. This superfamily includes TGF-betas themselves, the bone morphogenetic proteins (BMPs) and the activins. These ligands induce oligomerization of serine/threonine receptor kinases and phosphorylate the cytoplasmic signaling molecules of Smad protein family. CellSensor SBE-bla HEK 293T cell line (Life Technologies, Carlsbad, CA), responsive to TGF-beta was used to screen Tox21 10K compound library for identification of agonists/antagonists of the Smad signaling pathway. This cell line contains a beta-lactamase reporter gene under control of the Smad binding element (SBE) stably integrated into HEK 293T cells. Also cytotoxicity of the compounds was tested in parallel by measuring the cell viability using CellTiter-Glo assay system in the same wells.
# Tox21 Assay Protocol Summary: SBE-bla HEK 293T cells were dispensed at 4,000/well in 5 uL of assay medium into black wall/clear-bottom 1536-well plates using a Multidrop Combi (ThermoFisher Scientific, Waltham, MA) dispenser. After the assay plates were incubated at 37 C and 5% CO2 for an overnight, 23 nL of compounds dissolved in DMSO, positive controls or DMSO only was transferred to the assay plate by a Pintool station (Kalypsys, San Diego, CA). Compound transfer was followed by the addition of 1 uL of 0.25 ng/mL TGF-beta1 or assay buffer using two separate tips of Flying Reagent Dispenser (FRD, Aurora Discovery, San Diego, CA). The assay plates were incubated at 37 C and 5% CO2 for 5 hr. One uL of LiveBLAzer B/G FRET substrate (Life Technologies) was added using a Flying Reagent Dispenser (FRD, Aurora Discovery, San Diego, CA) and the plates were incubated at room temperature for 2 hr. Fluorescence intensity (405 nm excitation, 460 nm and 530 nm emissions) was measured using an Envision plate reader (PerkinElmer, Shelton, CT). For cytotoxicity read, 4 uL of CellTiter-Glo reagent (Promega Corporation, Madison, WI) was added to each well of the assay plates using FRD. After 30 min incubation at room temperature, the luminescence intensity was measured using ViewLux plate reader (PerkinElmer).
row,Compound,Potency
1,CC(=O)OCC[N+](C)(C)C,inactive
2,CCCCCCC(C)(C)C(=O)O,inactive
3,CC1(C)O[C@@H]2C[C@H]3[C@@H]4C[C@H](F)C5=CC(=O)C=C[C@]5(C)[C@H]4[C@@H](O)C[C@]3(C)[C@]2(C(=O)CO)O1,inactive
4,C[C@@]12CCC[C@H]1[C@@H]1CC[C@H]3C[C@@H](O)CC[C@]3(C)[C@H]1CC2,inactive
5,N#CCc1ccc(Cl)cc1Cl,inactive
6,CC(=O)NC1(c2cccc(F)c2)CCN(CC[C@@]2(c3ccc(Cl)c(Cl)c3)CN(c3ccccc3)C(=O)CO2)CC1,inactive
7,C/C=C\C/C=C/CCCCCCCCOC(C)=O,inactive
8,O=C(O)CCc1nc(-c2ccccc2)c(-c2ccccc2)o1,inactive
9,CCOC(=O)[C@H](CCc1ccccc1)N[C@@H](C)C(=O)N(CC(=O)O)C1Cc2ccccc2C1,inactive
10,CC(=O)[C@H]1[C@H](C#N)C[C@H]2[C@@H]3CC=C4C[C@@H](O)CC[C@]4(C)[C@H]3CC[C@@]21C,inactive
11,CC(CC1c2ccccc2CCc2ccccc21)CN(C)C (stereo not given),inactive
12,CC(O)c1ccccc1 (stereo not given),inactive
13,C[C@@H]1CN(CCCn2c3ccccc3c3ccccc32)C[C@H](C)N1,inactive
14,C[C@@H](CN(C)C)CN1c2ccccc2Sc2ccccc21,inactive
15,C=C1CCC2CC1C2(C)C (stereo not given),inactive
16,Clc1ccc(Nc2nnc(Cc3ccncc3)c3ccccc23)cc1,inactive
17,CC(=O)Nc1cc(S(=O)(=O)O)cc2cc(S(=O)(=O)O)c(N=Nc3ccccc3)c(O)c12,inactive
18,CCC=CC#N,inactive
19,CC(C)=CCC/C(C)=C/CC/C(C)=C/CCC(=O)OC/C=C(\C)CCC=C(C)C,inactive
20,CCOC(=O)c1ccc(OCCN2C[C@H](O)[C@@H](O)[C@H](O)[C@H]2CO)cc1,inactive

row,Compound,Potency
1,COC(=O)[C@H]1[C@H]2C[C@@H]3c4[nH]c5cc(OC)ccc5c4CCN3C[C@H]2C[C@@H](OC(=O)/C=C/c2ccc(O)c(OC)c2)[C@@H]1OC,inactive
2,C[C@@H](O[C@H]1OCCN(Cc2n[nH]c(=O)[nH]2)[C@H]1c1ccc(F)cc1)c1cc(C(F)(F)F)cc(C(F)(F)F)c1,inactive
3,Cc1ccc(C(C)(C)O)cc1,inactive
4,Oc1c(I)cc(I)c2cccnc12,inactive
5,C=CCc1ccccc1OCC(O)CNC(C)C (stereo not given),inactive
6,C=C/C(C)=C/C/C=C(\C)CCC=C(C)C,inactive
7,CCOC(=O)c1ccc(O)c(O)c1,inactive
8,Nc1cccc2c1CN(C1CCC(=O)NC1=O)C2=O (stereo not given),inactive
9,NNC(=O)CP(=O)(c1ccccc1)c1ccccc1,inactive
10,CC(C)(C)CC(=O)OCC(=O)[C@@]1(O)CC[C@H]2[C@@H]3CCC4=CC(=O)C=C[C@]4(C)[C@H]3[C@@H](O)C[C@@]21C,inactive
11,C(=C\c1ccccc1)/c1ccccc1,inactive
12,CC[N+](CC)(CCNC(=O)C(=O)NCC[N+](CC)(CC)Cc1ccccc1Cl)Cc1ccccc1Cl,inactive
13,CCOc1cccc(-n2cc(C(=O)N3CCN(c4cc(C(=O)O)c5ccccc5c4)CC3)nc2-c2ccc(C)cc2)c1,inactive
14,C=Cc1ccc(S(=O)(=O)O)cc1,inactive
15,CC1(C)[C@H](C(=O)O)N2C(=O)C[C@H]2S1(=O)=O,inactive
16,CCn1cc(C(=O)O)c(=O)c2cc(F)c(N3CCNCC3)cc21,inactive
17,O=[N+]([O-])c1ccc(Nc2ccc(Nc3ccccc3)c(S(=O)(=O)O)c2)c([N+](=O)[O-])c1,inactive
18,CC(C)(c1ccccc1)c1ccccc1,inactive
19,Clc1cc(Cl)nc(Cl)n1,inactive
20,CN1C(=O)c2ccccc2C1=O,inactive
